Bioassay records from PubChem BioAssay.
CHRM1 agonist = activates human CHRM1 receptor; activation, % at 3 µM; P11229; CHO-K1 hM1, Fluo-8 calcium fluorescence, agonist mode; 0% DMSO, 100% acetylcholine EC100; 360,000 compounds, 0.33% hits;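 active means activation above the run's mean compound activation plus 3 SD, cut at about 16% in these data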;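 further: peak over basal fluorescence ratio within a 140 s kinetic read after compound addition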
Target sequence (P11229 whole entry, looked up): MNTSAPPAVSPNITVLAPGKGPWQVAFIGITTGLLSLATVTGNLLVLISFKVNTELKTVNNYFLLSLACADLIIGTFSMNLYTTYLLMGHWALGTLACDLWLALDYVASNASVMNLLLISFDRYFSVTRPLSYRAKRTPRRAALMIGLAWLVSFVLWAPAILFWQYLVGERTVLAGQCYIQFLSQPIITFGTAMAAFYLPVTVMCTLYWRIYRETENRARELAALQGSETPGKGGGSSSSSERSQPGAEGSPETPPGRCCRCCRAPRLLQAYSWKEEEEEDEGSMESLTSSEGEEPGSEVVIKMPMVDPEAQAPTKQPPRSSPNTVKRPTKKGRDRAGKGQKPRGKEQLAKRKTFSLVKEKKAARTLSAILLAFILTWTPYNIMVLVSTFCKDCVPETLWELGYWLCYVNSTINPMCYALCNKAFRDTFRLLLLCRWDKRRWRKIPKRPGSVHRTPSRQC
CHRM1 antagonist = human CHRM1 antagonism; CHO-K1 hM1, Fluo-8 calcium fluorescence, ACh EC80 antagonist; 360,000 compounds, 1.3% hits; inhibition, % at 3 µM; P11229; AID 588852;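 active means percent inhibition above its own plate's cutoff, namely the mean of that plate's compound wells plus 3 SD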;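 further: peak over basal fluorescence ratio during 140 s after agonist addition; 0% = ACh EC80 plus DMSO and 100% = DMSO alone without agonist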
M1 PAM = positive allosteric modulators of human M1 muscarinic receptor; P11229; CHO-K1 hM1, Fluo-8 calcium fluorescence, ACh EC20; 0% = ACh EC20, 100% = maximal ACh; activation, % at 3 µM; 360,000 compounds, 0.088% hits; AID 588819; in the data active means activation above about 19%, passing the limit was not always enough
CHO-K1 Ca PAM = nonselective activator or artifact in parental CHO-K1 calcium assay. 360,000 compounds, 0.02% hits. ATP EC20, Fluo-8 calcium fluorescence; 0% at ATP EC20, 100% at ATP max. AID 602247. activation, % at 3 µM;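 active means activation above the run cutoff, the mean activation of all test compounds plus 3 SD, cut at about 40% in these data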;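 further: peak over basal fluorescence ratio in a 140 s read after ATP addition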
CHO-K1 Ca antag = nonselective inhibitor or artifact in parental CHO-K1 cells. ATP-induced calcium, Fluo-8 fluorescence. inhibition, % at 3 µM. 360,000 compounds, 0.6% hits. AID 602250;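 active means inhibition above a per-plate cutoff, the plate's mean sample inhibition plus 3 SD, cut at about 24% in these data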;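 further: 0% = DMSO plus EC80 ATP and 100% = DMSO alone without ATP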
M1 ag parental = M1 agonist counterscreen hit in parental CHO-K1 cells; AID 602248; Fluo-8 calcium fluorescence; scaled to maximal ATP response, vehicle zero; activation, % at 3 µM; 360,000 compounds, 0.48% hits; in the data active means activation above about 15%;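 further: untransfected CHO-K1 host cells lacking M1 receptor as counterscreen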
Starred values were filed as active, the others as inactive; . = not tested or not shown. A selection: hits, their analogues and other compounds. The true share with any hit is near 2.3%.

SMILES	CHRM1 agonist	CHRM1 antagonist	M1 PAM	CHO-K1 Ca PAM	CHO-K1 Ca antag	M1 ag parental
Cc1cccc(C(=O)Oc2ccc(/C=N/NC(=O)c3ccccc3O)cc2)c1	-2	23	-18	8	6	10
OC(COc1ccc(CNCCc2ccccc2F)cc1)CN1CCCCC1 (configuration not stated)	-7	38*	-18	-11	2	0
COc1ccccc1NS(=O)(=O)c1ccc(C)c(C(=O)N2CCCC2)c1	2	-18	26*	8	-20	0
S=C(NCc1ccco1)NCc1ccco1	-3	-18	11	12	-9	0
Fc1cc(Cl)ccc1Nc1nc(NCc2ccccc2)nc2ccsc12	-2	-1	-4	14	-8	1
CC(C)Cc1ccc(C(C)NC(=O)c2ccc(=O)[nH]c2)cc1 (configuration not stated)	12	11	1	-8	4	15*
O=S(=O)(NC1CCCC1)c1ccc(S(=O)(=O)N2CCc3ccccc32)cc1	-3	25	-15	4	7	16*
CCC1(c2ccc(F)cc2)NC(=O)N(CC(=O)Nc2ccccc2Cl)C1=O (configuration not stated)	36*	-8	3	-7	-8	15*
COc1cc(OC)cc(C(=O)NCC(C)NC(=O)c2cc(OC)cc(OC)c2)c1 (configuration not stated)	-2	1	-2	14	-8	1
Oc1ccc(Cl)cc1CNCc1ccc(F)cc1	18*	-5	6	11	-14	10
O=C(C=Cc1ccccc1)c1cccs1	-5	-15	8	-6	2	1
Cc1ccc(S(=O)(=O)NCC(=O)OC(C)C(=O)NC2CCCCC2C)cc1C (configuration not stated)	-4	-6	6	21	-4	1
CCOC(=O)c1sc(N2C(=O)C(O)=C(C(=O)c3ccco3)C2c2cccc([N+](=O)[O-])c2)nc1C (configuration not stated)	8	7	10	-31	21	0
c1ccc(-c2ccccc2OCCCCN2CCCCC2)cc1	-11	32*	-26	18	-6	7
CCc1ccc(NC(=O)CSc2nc3cc(C(=O)OC)ccc3c(=O)n2Cc2ccco2)cc1	-3	-4	5	-1	10	0
O=C(CN1CCN(c2ccc(F)cc2)CC1)N1N=CCC1c1ccccc1 (configuration not stated)	-12	103*	9	5	-5	2
O=C(COC(=O)c1cc([N+](=O)[O-])ccc1NCCO)Nc1cccc(S(=O)(=O)N2CCCC2)c1	-7	40*	-19	2	9	0
CC(C)c1ccc(NC(=O)Nc2nc(C(N)c3ccccc3)cs2)cc1 (configuration not stated)	9	1	7	20	-4	7
Cc1nc(C(=O)N2CCC(n3nccc3NC(=O)Nc3ccccc3Cl)CC2)cs1	-2	3	-3	3	9	0
Oc1ccc(Cl)cc1CNCc1ccc(Cl)cc1	11	-8	6	12	-23	4
CCN1CCN(c2ccc(N=Cc3ccccc3O)cc2)CC1	-7	10	-4	11	-9	0
O=C(CSC1=NS(=O)(=O)c2cc(F)ccc2N1)NCc1ccccc1	2	-13	12	24	-2	0
CC(=O)N1c2ccc(S(=O)(=O)NCCc3ccccc3)cc2CC1C (configuration not stated)	1	29*	-14	-3	11	10
Cc1ccc(S(=O)(=O)c2nc(S(C)(=O)=O)sc2N2CCCCC2C)cc1 (configuration not stated)	-10	-2	-1	25	-10	0
COc1cc(/C=C2\SC(=S)N(c3cccnc3)C2=O)ccc1O	13	4	1	7	2	18*
CSc1nc2c(cc1C#N)CCCCC2	-8	30*	-26	-14	17	0
COc1ccc(CNS(=O)(=O)NCc2ccc(C)cc2)cc1OC	-4	7	1	3	15	19*
COc1ccc(C(=O)C2CCCN(C(=O)CCc3scnc3C)C2)c(C)c1 (configuration not stated)	-7	-9	10	12	3	18*
Cc1ccc(Cn2nc(C)c(NC(=O)CCCn3nc(C)c([N+](=O)[O-])c3C)c2C)cc1	-4	0	4	-2	-18	0
Cc1ccc(NC(=O)COC(=O)c2cccc(C)c2[N+](=O)[O-])cc1S(=O)(=O)N1CCCCC1	-2	28*	-12	-2	3	9
